According to PubChem BioAssay (NCI):
“And” between values parts separate entries of the source, which are not always exact repeats. Equal values may be shown once. This is part of a sample that, as a whole, favours compounds with a hit. Of some 83,000 tested, about 20% had one in any assay.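 Compound tested at a single concentration for 48 hours in 96-well plates; a percent growth value below 10 was scored as active.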 The source made the active and inactive calls.

Tests used:
Assay in all cases: NCI-60 one-dose screen, 48 h (100 = growth as untreated, 0 = no growth, -100 = all killed)
Details in all cases: 10 µM unless noted
[1] = test system: HCT-15 colon
[2] = test system: HT29 colon
[3] = test system: SNB-75 CNS
[4] = test system: SNB-19 CNS
[5] = test system: U251 CNS
[6] = test system: PC-3 prostate
[7] = test system: SK-MEL-5 melanoma
[8] = test system: UACC-62 melanoma
[9] = test system: LOX IMVI melanoma
[10] = test system: SK-MEL-28 melanoma
[11] = test system: SK-MEL-2 melanoma
[12] = test system: EKVX NSCLC
[13] = test system: SN12C renal
[14] = test system: UO-31 renal
[15] = test system: TK-10 renal
[16] = test system: ACHN renal
[17] = test system: CAKI-1 renal
[18] = test system: A498 renal
[19] = test system: CCRF-CEM leukemia
[20] = test system: MOLT-4 leukemia

Compound | growth [1] | growth [2] | growth [3] | growth [4] | growth [5] | growth [6] | growth [7] | growth [8] | growth [9] | growth [10] | growth [11] | growth [12] | growth [13] | growth [14] | growth [15] | growth [16] | growth [17] | growth [18] | growth [19] | growth [20]
O=C(c1cccc(Br)c1)N1CCN(c2ccnc3cc(Cl)ccc23)CC1 | 90.3% (inactive) | 81.7% (inactive) | 117% (inactive) | 85.1% (inactive) | 78.2% (inactive) | 79% (inactive) | 82.2% (inactive) | 70.1% (inactive) | 102% (inactive) | 95.7% (inactive) | 85.7% (inactive) | 87.5% (inactive) | 94% (inactive) | 63.6% (inactive) | 75.8% (inactive) | 90.6% (inactive) | 79% (inactive) | 34.1% (inactive) | 87.3% (inactive) | 87.8% (inactive)
CN(C)CC1(C)Cc2ccsc2C1O (stereo not given) | 108% (inactive) and 105% (inactive) | 104% (inactive) and 99.1% (inactive) | 110% (inactive) and 101% (inactive) | 108% (inactive) and 106% (inactive) | 112% (inactive) and 103% (inactive) | 98.2% (inactive) and 100% (inactive) | 110% (inactive) and 107% (inactive) | 109% (inactive) and 112% (inactive) | 97.3% (inactive) and 102% (inactive) | 120% (inactive) and 126% (inactive) | 108% (inactive) and 110% (inactive) | 103% (inactive) and 92.3% (inactive) | 110% (inactive) and 111% (inactive) | 94.2% (inactive) and 87.3% (inactive) | 105% (inactive) and 94.1% (inactive) | 99.6% (inactive) and 106% (inactive) | 106% (inactive) and 103% (inactive) | 97.9% (inactive) and 95.5% (inactive) | 94.8% (inactive) | 99.9% (inactive) and 86.4% (inactive)
O=C1C=C(Nc2ccccc2)c2ncccc2C1=O | -68.7% (active) | -37% (active) | -97.1% (active) | -92.8% (active) | -97.9% (active) | -17.7% (active) | -97.8% (active) | -92.3% (active) | -77.7% (active) | -81.3% (active) | -66.8% (active) | -85.3% (active) | -88.8% (active) | -98.6% (active) | -96.9% (active) | -98.3% (active) | -95.9% (active) | -87.5% (active) | -29.9% (active) | -49.6% (active)
CCOC(=O)C(=CCC(C)C)C(=O)OCC | 100% (inactive) | 104% (inactive) | 93.1% (inactive) | 98.7% (inactive) | 98.8% (inactive) | 95.5% (inactive) | 103% (inactive) | 93% (inactive) | 93.3% (inactive) | 107% (inactive) | 113% (inactive) | 112% (inactive) | 90.5% (inactive) | 78.5% (inactive) | 121% (inactive) | 103% (inactive) | 99.4% (inactive) | 76.2% (inactive) | 108% (inactive) | 98.1% (inactive)
Nc1nc2c(s1)CCc1cn(S(=O)(=O)c3ccccc3)cc1-2 | 98.3% (inactive) and 99.3% (inactive) | 106% (inactive) | 80.5% (inactive) and 89.9% (inactive) | 94.6% (inactive) and 97% (inactive) | 80.3% (inactive) and 97.7% (inactive) | 75.6% (inactive) and 84.4% (inactive) | 90.1% (inactive) and 95% (inactive) | 79.4% (inactive) and 96.3% (inactive) | 84.1% (inactive) and 104% (inactive) | 113% (inactive) and 104% (inactive) | 106% (inactive) and 99.1% (inactive) | 95.8% (inactive) | 86.6% (inactive) and 93.5% (inactive) | 54.5% (inactive) and 84.5% (inactive) | 108% (inactive) and 115% (inactive) | 95.9% (inactive) and 101% (inactive) | 85.8% (inactive) and 101% (inactive) | 80% (inactive) and 73.5% (inactive) | 79.9% (inactive) and 79.3% (inactive) | 84.3% (inactive) and 91.6% (inactive)
O=C(NCc1cccnc1)/C(=C\c1ccc(Br)cc1)S(=O)(=O)c1ccccc1 | -33.2% (active) | -72.2% (active) | 9.38% (active) | -2.37% (active) | -87.1% (active) | -0.986% (active) | -17.9% (active) | -31.3% (active) | -89.5% (active) | -39.3% (active) | -44% (active) | 11.1% (inactive) | -30.2% (active) | 10.7% (inactive) | -59.4% (active) | -15.3% (active) | -2.88% (active) | -20.4% (active) | 25.2% (inactive) | 64.1% (inactive)
Cc1ccc(C(=O)N(CCCN)[C@@H](c2nc3cc(Cl)ccc3c(=O)n2Cc2ccccc2)C(C)C)cc1 | -50% (active) | 0.611% (active) | -18.7% (active) | 5.11% (active) | -65% (active) | 16.4% (inactive) | -94.2% (active) | -79.6% (active) | -90% (active) | -31% (active) | -43% (active) | -7.16% (active) | -15.6% (active) | 5.01% (active) | -33.5% (active) | -28.3% (active) | 4.04% (active) | -4.18% (active) | 1.72% (active) | -29.3% (active)
CN1CCN(CCCN2c3ccccc3Sc3ccc(Cl)cc32)CC1 | 68.8% (inactive) and 80.8% (inactive) | 25.2% (inactive) and 35.9% (inactive) | 45.2% (inactive) and 57.4% (inactive) | 89.7% (inactive) and 91.4% (inactive) | 54.6% (inactive) and 68% (inactive) | 56.2% (inactive) and 53.6% (inactive) | 17.6% (inactive) and 62.1% (inactive) | 33.1% (inactive) | 54.4% (inactive) and 71.8% (inactive) | -18.1% (active) and 67.7% (inactive) | 106% (inactive) | 75% (inactive) and 77.4% (inactive) | 64% (inactive) and 76.7% (inactive) | 54.5% (inactive) | 74.9% (inactive) and 85.8% (inactive) | 62.9% (inactive) and 85.2% (inactive) | 55.2% (inactive) and 60.7% (inactive) | 82.2% (inactive) and 79.4% (inactive) | 80.1% (inactive) and 75.9% (inactive) | 70.3% (inactive) and 73.9% (inactive)
CCNC(=S)n1nc(SC)c(C(=O)OCC)c1N | 96.3% (inactive) | 102% (inactive) | 89.5% (inactive) | 93.6% (inactive) | 109% (inactive) | 102% (inactive) | 96.1% (inactive) | 81.6% (inactive) | 95.4% (inactive) | 102% (inactive) | 105% (inactive) | 101% (inactive) | 97.6% (inactive) | 77.8% (inactive) | 106% (inactive) | 96.7% (inactive) | 86.7% (inactive) | 97.5% (inactive) | 106% (inactive) | 81.3% (inactive)
COc1ccc(/C=C2/C(=O)N=C3N2NC(c2ccccc2)=CN3c2ccccc2)cc1 | 109% (inactive) | 109% (inactive) | 98.1% (inactive) | 97.7% (inactive) | 99.4% (inactive) | 96.1% (inactive) | 97.4% (inactive) | 94.2% (inactive) | 87.8% (inactive) | 108% (inactive) | 106% (inactive) | 103% (inactive) | 96% (inactive) | 77.4% (inactive) | 124% (inactive) | 96.2% (inactive) | 88.4% (inactive) | 107% (inactive) | 101% (inactive) | 106% (inactive)
CC(=O)OC[C@]12CCC(C)(C)C=C1[C@H]1CC[C@@H]3[C@@]4(C)CCCNC(C)(C)[C@@H]4CC[C@@]3(C)[C@]1(C)CC2 | 89.6% (inactive) | 31.6% (inactive) | 71.8% (inactive) | 53.4% (inactive) | 35.3% (inactive) | 37% (inactive) | 9.31% (active) | 34.4% (inactive) | 72.5% (inactive) | 59.1% (inactive) | 90.7% (inactive) | 89.5% (inactive) | 68.8% (inactive) | 91.5% (inactive) | 94.9% (inactive) | 99.3% (inactive) | 88.9% (inactive) | 97.9% (inactive) | 39.3% (inactive) | 38.8% (inactive)
O=C1/C(=C/c2cn(-c3ccccc3)nc2-c2ccccc2)SC(=S)N1c1ccccc1 | 101% (inactive) | 108% (inactive) | 97.2% (inactive) | 93.4% (inactive) | 103% (inactive) | 77.9% (inactive) | 98.9% (inactive) | 87.5% (inactive) | 86.8% (inactive) | 97.4% (inactive) | 110% (inactive) | 99% (inactive) | 90.7% (inactive) | 82.3% (inactive) | 106% (inactive) | 95.5% (inactive) | 87.2% (inactive) | 91.1% (inactive) | 101% (inactive) | 109% (inactive)
CN(Cc1ccccc1)c1nc(Cl)c(C2CC(c3ccc(F)cc3)=NN2C=O)s1 (stereo not given) | 90.4% (inactive) | 95.4% (inactive) | 97.3% (inactive) | 98.1% (inactive) | 97.7% (inactive) | 83.6% (inactive) | 90.4% (inactive) | 79.2% (inactive) | 92.8% (inactive) | 106% (inactive) | 116% (inactive) | 77.9% (inactive) | 103% (inactive) | 76.7% (inactive) | 96.2% (inactive) | 105% (inactive) | 83.8% (inactive) | 100% (inactive) | 95.6% (inactive) | 91.9% (inactive)
